# Reference: PubChem BioAssay (NCI)
# The panel holds about 83,000 compounds, 20% with a hit somewhere; the sample as a whole holds those more often.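 The endpoint reported here, percent growth, reads 100 for growth as untreated, 0 for no net growth and -100 for all cells dead.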 Values without a mark were called inactive. Active and inactive are the calls of the source. The calls were made as follows: active = growth percent below 10; inactive = the rest.
# Test system: M14 melanoma
# Assay: NCI-60 one-dose screen, 48 h (100 = growth as untreated, 0 = no growth, -100 = all killed)
# Details: 10 µM unless noted
row,SMILES,growth
1,Cn1c2ccccc2c2c3c(c4c5cc(Br)ccc5n(C)c4c21)C(=O)N(O)C3=O,-5.5% (active)
2,c1ccc2cc(Cn3cc(CSc4nc5ccccc5s4)nn3)ccc2c1,99.4%
3,COCCn1cc(-c2nc(-c3cc4cccnc4n3C)cs2)c2ccccc21,24.3%
4,COc1ccc(C2[C@@H](Cl)C(=O)N2c2cc(OC)c(OC)c(OC)c2)cc1Cl (some centres undefined),-4.46% (active)
5,N#Cc1nn(-c2cc(=O)[nH]c3ccc(Br)cc23)c(N)c1C#N,90.1%
6,CC1=C2CC/C(C)=C/CC[C@]3(C)O[C@H]3CC/C(C)=C/[C@H]2OC1,103%
7,CN(C)CCCn1c2c(c3cnccc3c1=O)C(=O)c1ccccc1-2,-47.9% (active)
8,CN1CCOCCN(C)Cc2ccc3ccc(cc3c2)CN(C)CCOCCN(C)Cc2ccc3ccc(cc3c2)C1,99.4%
9,COc1ccc2c(O)c(/C=C3\N=Nc4ncccc43)oc2c1C[C@@H]1CCNC[C@H]1F,-70.3% (active)
10,COc1cc(/C=C2\C(=O)N(CCCOc3cc(O)c4c(=O)cc(-c5ccccc5)oc4c3)c3ccccc32)cc(OC)c1O,57.1%
11,Cc1ccc(S(=O)(=O)c2nc(-c3ccccc3)oc2SCC(N)=O)cc1,97.1%
12,C=CN(C(=O)N1CCN(c2cc3c(cc2F)c(=O)c(C(=O)O)cn3C2CC2)CC1)c1nc(-c2ccccc2)cs1,105%
13,Cc1ccc(NC(=O)c2sc3nc(C)c(C(O)c4ccccc4)cc3c2N)cc1 (centres undefined),16.3%
14,Nc1c(Br)cc2c(c1Br)Cc1cc([N+](=O)[O-])ccc1-2,111%
